# Assay results reported in PubChem BioAssay AID1347056 (Sanford-Burnham Center for Chemical Genomics, 2019).
# Hit rate of the full screen: of about 360,000 compounds, about 3,600 (1%) were called active.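 How the source made its calls: active means compounds whose plate-normalised and pattern-corrected inhibition of the luciferase reporter signal at the single screening dose is 50% or more; inactive means the rest.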 The full list was thinned out, with actives kept by preference.
# Assay: inhibitors of TROY-driven NF-kB signaling, primary screen, Q293 LMP1-TROYcd cells, NF-kB luciferase, uHTS (AID 1347056)
# Conditions: Q293 LMP1-TROYcd NF-kB luciferase reporter, 4 h; at 10 µM; active compounds read high
row,SMILES,inhibition
1,O=C(Nc1ccc2c(c1)OCO2)C1CC1(Cl)Cl (stereo unspecified),-31.7% (inactive)
2,CC(C)CN(C(=O)CN1CCN(S(=O)(=O)c2ccccc2)CC1)c1c(N)n(CC(C)C)c(=O)[nH]c1=O,3.32% (inactive)
3,COc1ccc(-c2c(C)cc3oc(=O)cc(-c4ccccc4)c3c2C)cc1F,-22% (inactive)
4,CCN(C(=O)CSc1nnnn1-c1ccccc1OC)C1CCS(=O)(=O)C1 (stereo unspecified),-12.8% (inactive)
5,Cc1ccc(N/C=C/C(=O)c2ccccc2)cc1C,56.6% (active)
6,O=C(CNC(=O)C(c1ccccc1)c1ccccc1)N/N=C\c1ccc2c(c1)OCO2,-30.7% (inactive)
7,CC(C)(C)c1nc2ccccc2c(=O)n1N1C(=O)c2ccccc2C1=O,12.4% (inactive)
8,CCCNC(=O)c1ccccc1NC(=O)CSCc1ccc(OC)cc1,-1.25% (inactive)
9,CCCCCc1c(Cc2ccccc2)ncn1CCc1ccccc1OC,49.9% (inactive)
10,C/C(=N\NC(=O)Cc1ccccc1[N+](=O)[O-])c1cccnc1,-4.21% (inactive)
11,O=C(Oc1ccc(-c2nc(-c3ccccn3)no2)cc1)c1ccccc1,60% (active)
12,COc1ccc(-c2noc(CNC(=O)C(C)Oc3ccccc3)n2)cc1 (stereo unspecified),-22.8% (inactive)
13,Fc1ccc2[nH]c3c(N4CCSCC4)ncnc3c2c1,59.8% (active)
14,O=c1c2ccccc2c(-c2ccc(F)cc2)nn1-c1ccc(C(F)(F)F)cc1,-12.3% (inactive)
15,Cc1ccc(NC(=S)N(CCCN2CCCC2)Cc2cccn2Cc2ccc(Cl)cc2)cc1,-45.1% (inactive)
16,NC(=O)C[n+]1cccc(C(N)=O)c1,-13.6% (inactive)
17,CCCCOc1ccc(CON(C(C)=O)C(C)=O)cc1Cl,-35.4% (inactive)
18,CC(=O)Nc1ccc(S(=O)(=O)N2CCC(N(C)CCC(C)C)CC2)cc1,15.7% (inactive)
19,Cc1cccc(NS(=O)(=O)c2ccc(-c3cnc(C4CC4)o3)cc2)c1,50.5% (active)

row,SMILES,inhibition
1,CN(C(=O)COc1ncnc2c1cnn2-c1ccccc1)C1CCCCC1,11.5% (inactive)
2,COc1cc2c(cc1OC)CN(C(=O)c1ccc(S(=O)(=O)N3CCCCCC3)cc1)CC2,-2.54% (inactive)
3,Cc1nnc(SCCCCSc2nnc(C)c(=O)[nH]2)[nH]c1=O,-7.01% (inactive)
4,CCCn1c(C)cc(C(=O)COC(=O)c2c(C)nn(-c3ccccc3)c2C)c1C,-3.58% (inactive)
5,Cn1nccc1C(=O)NC1CCCc2c1cnn2-c1ccc(F)cc1F (stereo unspecified),28% (inactive)
6,[O-][n+]1c2c(nn1-c1ccc(Cl)c(Cl)c1)-c1nonc1CC2,10.8% (inactive)
7,Cc1cccc(/C(N)=N/OC(=O)c2ccccc2Cl)c1,3.79% (inactive)
8,COc1cc(/C=C/C(=O)O)cc(S(=O)(=O)Nc2ccccc2C(=O)NCCc2ccccc2)c1OC,-15.9% (inactive)
9,C/C(CC(=O)NCc1ccc(Cl)cc1)=N\NC(=O)COc1ccc(C)cc1Br,-10.5% (inactive)
10,CCN(CC)CCNC(=O)c1ccc(NS(=O)(=O)c2ccc3c(c2)OCCO3)cc1,16.6% (inactive)
11,CN(C(=O)CN1C(=O)S/C(=C\c2ccccc2F)C1=O)C1CCS(=O)(=O)C1 (stereo unspecified),6.08% (inactive)
12,Cc1ccc(CC(=O)Nc2cccc(C#N)c2)cc1,5.18% (inactive)
13,COc1ccc(-c2cc3c(c4c2ccn4C)C2CCC3C2)cn1 (stereo unspecified),8.35% (inactive)
14,COc1ccc(C(=O)/C=C/Nc2ccccn2)cc1,72.4% (active)
15,O=C(NCCS(=O)(=O)NCc1ccc(Cl)cc1)c1ccccc1,4.3% (inactive)
16,CCOC(=O)C1(C)CCCN(C(=O)c2ccc(F)c(Cl)c2)C1 (stereo unspecified),2.88% (inactive)
17,COc1ccc2c(c1)C=CC1(O2)N(CCO)c2ccccc2C1(C)C (stereo unspecified),74.4% (active)
18,Cc1cc(Cl)c(S(=O)(=O)N(C)C)cc1OCC(N)=O,0.31% (inactive)
19,COc1cccc(NC(=O)N(C)C[C@@H]2Oc3ncc(Br)cc3C(=O)N([C@@H](C)CO)C[C@H]2C)c1,-0.54% (inactive)

row,SMILES,inhibition
1,COc1cc(/C(=C/c2ccccc2)c2ccccc2)c2c(c1)oc1ccccc12,0.46% (inactive)
2,Cc1ccc(-c2nc3ccc(Cl)cn3c2Cc2ccccc2)cc1,-69.6% (inactive)
3,O=C(NCCc1ccccn1)c1cc(-c2ccc(Cl)cc2)nc2ccccc12,15.8% (inactive)
4,CC1O[C@@H](OC2C(O)C(C)O[C@H](OC(=O)[C@]34CCC(C)(C)C[C@H]3C3=CCC5[C@@]6(C)CC(O)C(O[C@@H]7OC(CO)C(O)[C@@H](O)[C@@H]7O)[C@@](C)(C(=O)O)C6CC[C@@]5(C)[C@]3(CO)CC4)C2O[C@H]2OC(C)[C@@H](O[C@@H]3OCC(O[C@@H]4OC(CO)C(O)[C@H](O)C4O)[C@@H](O)[C@@H]3O)[C@H](O)C2O)C(O)C(O)C1O (stereo partly specified),5% (inactive)
5,O=C(Cc1coc2ccc3ccccc3c12)NCc1cccs1,-38.6% (inactive)
6,COC(=O)c1sccc1NC(=O)CSc1ccccc1NS(=O)(=O)c1cc(Cl)ccc1Cl,51.4% (active)
7,COc1cccc(NC(=O)Nc2ccc(F)cc2)c1,-52.4% (inactive)
8,CCOC(=O)N1CCN(CC(=O)c2ccc3c(c2)CCN3)CC1,2.97% (inactive)
9,O=C(NCCN1CCOCC1)/C(=C/c1ccc(F)cc1)NC(=O)c1ccccc1,-11.7% (inactive)
10,CC1(C)C/C(=C(/C#N)C(N)=O)CCO1,-13.2% (inactive)
11,Cc1ccc(Cc2c(-c3ccc(Cl)cc3)nc3c4ccccc4ccn23)cc1,4.34% (inactive)
12,Cc1ccc2nc(-c3ccc(Br)cc3)cn2c1,71.4% (active)
13,O=C(NC1CC1)c1ccc(-c2ccccc2)cc1,-40.9% (inactive)
14,CC(=O)c1ccc(-c2cnc3c(NC=O)cc(-c4cccc(NS(C)(=O)=O)c4)cn23)cc1,22.6% (inactive)
15,COc1cccc(OCc2cc(/C=N/NC(=O)c3nc(Cl)c(Cl)c(N)c3Cl)ccc2OC)c1,11.1% (inactive)
16,O=C(O)c1ccc2c(=O)n3c(nc2c1)/C(=C/c1ccc(OC(F)F)cc1OC(F)F)CC3,1.62% (inactive)
17,COc1cccc(CNc2nc(NCc3cccs3)nc3ccsc23)c1,57.2% (active)
18,CCN1CCN(CCNC(=O)c2ccc3c(c2)NC(=O)/C(=C\c2cccc(Cl)c2)S3)CC1,2.74% (inactive)
